Reference: PubChem BioAssay AID1159580 (chemical genetic matrix, 2015)
Among all 5,500 compounds or so, about 2,000 (36%) were called active. Not shown: some 18% with an inconclusive outcome. No stated cut-off is given here; in the data, active means normalized growth mostly below about 0.91 (no sharp cut-off); inconclusive means no clear call, values can overlap the other calls; inactive means mostly above about 0.92. This is one part of the list.

Test: chemical genetic growth profiling, strain panel (AID 1159580);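 further: tested at 20 µM; growth read once vehicle control cultures reached saturation at 30 °C; 1 = growth at the plate median or of vehicle wells; lower values mean less growth of the strain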
Details: growth OD

Measured: normalized growth

C[C@H]1[C@H]2CCC3C4CC=C5C[C@@H](N(C)C)CC[C@]5(C)C4CC[C@@]32CN1C (some centres not stated)
inactive: S. cerevisiae deletion strains, locus YJR075W, strain HOC1, active compounds read low 0.974 | S. cerevisiae deletion strains, locus YKL009W, strain mrt4, active compounds read low 0.985 | S. cerevisiae deletion strains, locus YKL068W, active compounds read low 0.989 | S. cerevisiae deletion strains, locus YKL085W, strain MDH1 (second series), active compounds read low 0.997 | S. cerevisiae deletion strains, locus YKL085W, strain MDH1, active compounds read low 0.997 | S. cerevisiae deletion strains, locus YKL160W, strain elf1, active compounds read low 0.995 | S. cerevisiae deletion strains, locus YKL190W, strain CNB1, active compounds read low 0.98 | S. cerevisiae deletion strains, locus YKR001C, strain vps1, active compounds read low 0.989 | S. cerevisiae deletion strains, locus YKR026C, strain gcn3, active compounds read low 0.99 | S. cerevisiae deletion strains, locus YKR091W, strain srl3, active compounds read low 0.995 | S. cerevisiae deletion strains, locus YLL001W, strain dnm1, active compounds read low 0.98 | S. cerevisiae deletion strains, locus YLL026W, active compounds read low 0.987 | S. cerevisiae deletion strains, locus YLL041C, strain sdh2, active compounds read low 1 | S. cerevisiae deletion strains, locus YLR027C, strain aat2, active compounds read low 0.996 | S. cerevisiae deletion strains, locus YLR039C, strain RIC1, active compounds read low 1.01 | S. cerevisiae deletion strains, locus YLR058C, strain SHM2, active compounds read low 0.98 | S. cerevisiae deletion strains, locus YLR102C, strain apc9, active compounds read low 0.992 | S. cerevisiae deletion strains, locus YLR113W, strain HOG1, active compounds read low 1.02 | S. cerevisiae deletion strains, locus YLR221C, strain rsa3, active compounds read low 0.997 | S. cerevisiae deletion strains, locus YLR258W, strain gsy2, active compounds read low 0.975 | S. cerevisiae deletion strains, locus YLR262C, strain YPT6 (second series), active compounds read low 1 | S. cerevisiae deletion strains, locus YLR262C, strain YPT6, active compounds read low 0.962 | S. cerevisiae deletion strains, locus YLR268W, strain sec22, active compounds read low 1.02 | S. cerevisiae deletion strains, locus YLR320W, strain mms22, active compounds read low 0.955 | S. cerevisiae deletion strains, locus YLR330W, strain CHS5, active compounds read low 0.992 | S. cerevisiae deletion strains, locus YLR342W, strain FKS1 (second series), active compounds read low 0.986 | S. cerevisiae deletion strains, locus YLR342W, strain FKS1, active compounds read low 0.991 | S. cerevisiae deletion strains, locus YLR357W, strain rsc2, active compounds read low 0.955 | S. cerevisiae deletion strains, locus YLR370C, strain arc18, active compounds read low 0.992 | S. cerevisiae deletion strains, locus YLR371W, strain rom2, active compounds read low 0.981 | S. cerevisiae deletion strains, locus YLR384C, strain iki3, active compounds read low 0.983 | S. cerevisiae deletion strains, locus YLR418C, strain cdc73, active compounds read low 0.937 | S. cerevisiae deletion strains, locus YML016C, strain PPZ1, active compounds read low 0.993 | S. cerevisiae deletion strains, locus YML032C, strain rad52, active compounds read low 0.94 | S. cerevisiae deletion strains, locus YML120C, strain ndi1, active compounds read low 1.01 | S. cerevisiae deletion strains, locus YML124C, strain tub3, active compounds read low 0.996 | S. cerevisiae deletion strains, locus YMR058W, strain fet3, active compounds read low 0.993 | S. cerevisiae deletion strains, locus YMR078C, strain ctf18, active compounds read low 0.988 | S. cerevisiae deletion strains, locus YMR125W, strain sto1, active compounds read low 0.947 | S. cerevisiae deletion strains, locus YMR129W, active compounds read low 0.997 | S. cerevisiae deletion strains, locus YMR205C, strain PFK2, active compounds read low 0.935 | S. cerevisiae deletion strains, locus YMR223W, strain ubp8, active compounds read low 0.972 | S. cerevisiae deletion strains, locus YMR231W, strain pep5, active compounds read low 0.994 | S. cerevisiae deletion strains, locus YMR263W, strain SAP30, active compounds read low 0.987 | S. cerevisiae deletion strains, locus YMR307W, strain GAS1, active compounds read low 0.874 | S. cerevisiae deletion strains, locus YNL067W, strain RPL9B, active compounds read low 0.978 | S. cerevisiae deletion strains, locus YNL071W, strain lat1, active compounds read low 0.987 | S. cerevisiae deletion strains, locus YNL128W, strain TEP1, active compounds read low 0.981 | S. cerevisiae deletion strains, locus YNL153C, strain GIM3, active compounds read low 0.982 | S. cerevisiae deletion strains, locus YNL183C, strain NPR1, active compounds read low 0.973 | S. cerevisiae deletion strains, locus YNL209W, strain ssb2, active compounds read low 1 | S. cerevisiae deletion strains, locus YNL233W, strain BNI4, active compounds read low 1 | S. cerevisiae deletion strains, locus YNL248C, strain rpa49, active compounds read low 0.991 | S. cerevisiae deletion strains, locus YNL250W, strain rad50, active compounds read low 0.965 | S. cerevisiae deletion strains, locus YNL271C, strain bni1, active compounds read low 0.988 | S. cerevisiae deletion strains, locus YNL298W, strain CLA4, active compounds read low 0.977 | S. cerevisiae deletion strains, locus YNL307C, strain MCK1, active compounds read low 0.988 | S. cerevisiae deletion strains, locus YNL322C, strain KRE1 (second series), active compounds read low 0.992 | S. cerevisiae deletion strains, locus YNL322C, strain KRE1, active compounds read low 0.994 | S. cerevisiae deletion strains, locus YNR049C, strain mso1, active compounds read low 0.997 | S. cerevisiae deletion strains, locus YNR052C, strain pop2, active compounds read low 0.978 | S. cerevisiae deletion strains, locus YOL006C, strain TOP1, active compounds read low 0.991 | S. cerevisiae deletion strains, locus YOL012C, strain htz1 0.864 | S. cerevisiae deletion strains, locus YOL147C, strain pex11, active compounds read low 0.991 | S. cerevisiae deletion strains, locus YOR001W, strain rrp6, active compounds read low 1.02 | S. cerevisiae deletion strains, locus YOR061W, strain CKA2, active compounds read low 0.96 | S. cerevisiae deletion strains, locus YOR069W, strain VPS5, active compounds read low 1 | S. cerevisiae deletion strains, locus YOR070C, strain gyp1, active compounds read low 0.993 | S. cerevisiae deletion strains, locus YOR080W, strain dia2, active compounds read low 0.978 | S. cerevisiae deletion strains, locus YOR083W, strain WHI5, active compounds read low 1 | S. cerevisiae deletion strains, locus YOR106W, strain vam3, active compounds read low 1 | S. cerevisiae deletion strains, locus YOR136W, strain idh2, active compounds read low 0.991 | S. cerevisiae deletion strains, locus YOR144C, strain elg1, active compounds read low 0.991 | S. cerevisiae deletion strains, locus YOR184W, strain ser1, active compounds read low 0.963 | S. cerevisiae deletion strains, locus YOR231W, strain MKK1, active compounds read low 1.01 | S. cerevisiae deletion strains, locus YOR265W, strain rbl2, active compounds read low 0.991 | S. cerevisiae deletion strains, locus YOR270C, strain vph1, active compounds read low 1 | S. cerevisiae deletion strains, locus YOR290C, strain snf2, active compounds read low 0.96 | S. cerevisiae deletion strains, locus YOR316C, strain cot1, active compounds read low 0.989 | S. cerevisiae deletion strains, locus YPL051W, strain arl3, active compounds read low 1 | S. cerevisiae deletion strains, locus YPL055C, strain LGE1, active compounds read low 0.952 | S. cerevisiae deletion strains, locus YPL078C, strain atp4, active compounds read low 1.01 | S. cerevisiae deletion strains, locus YPL106C, strain sse1, active compounds read low 0.977 | S. cerevisiae deletion strains, locus YPL240C, strain hsp82, active compounds read low 0.993 | S. cerevisiae deletion strains, locus YPL241C, strain CIN2, active compounds read low 0.994 | S. cerevisiae deletion strains, locus YPL256C, strain CLN2, active compounds read low 1.01 | S. cerevisiae deletion strains, locus YPR119W, strain clb2, active compounds read low 1.01 | S. cerevisiae deletion strains, locus YPR141C, strain kar3, active compounds read low 0.98 | S. cerevisiae deletion strains, locus YPR163C, strain tif3, active compounds read low 0.986 | S. cerevisiae deletion strains, locus YPR167C, strain met16, active compounds read low 0.987 | S. cerevisiae deletion strains, strain wtn01, active compounds read low 1.02 | S. cerevisiae strains, strain wild type, active compounds read low 0.981
